Source: PubChem
LASV entry inh: Lassa virus entry inhibition; Potency, µM (highest dose often 37.9 µM), inactives show at the highest dose activity change, negative = inhibition, actives largely listed as inhibitors; Lassa virus pseudotype entry inhibition, cell reporter; 300,000 compounds, 1.2% hits; AID 540256; calls by dose curve; tested in HEK293 cells; also: potency is read from the fitted curve at half-maximal effect; % is scaled to controls: 0 for no effect and ±100 for the full control effect; nearly all actives have a fitted effect of over 50% in size
HCMV antiviral: human cytomegalovirus inhibition | HFF cells, HCMV-luciferase reporter, 72 h; hits give low values | activity change, negative = inhibition, % at 57.5 µM | 410,000 compounds, 4.5% hits | AID 1259415; in the data active = activity change below about -60%; inconclusive = no clear call, values can overlap the other calls; inactive = above about -39%; also: % is scaled to controls: 0 for no effect and ±100 for the full control effect
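Screen run at 2 compound doses on HFFs infected with reporter HCMV, MOI 1 PFU/cell. Luciferase activity from cell lysates at 72 h post infection gave inhibition relative to buffer-only and Salinomycin wells.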
SARS PLP yeast: blocks SARS-CoV papain-like protease in a yeast assay; Potency, µM (titrated, usually from 32.9 µM), without a hit: at the top dose activity, positive = growth rescue, usual class: activators; 330,000 compounds, 0.19% hits; S. cerevisiae expressing SARS-CoV PLpro, growth rescue; calls by dose curve; also: potency is read from the fitted curve at half-maximal effect; 0% is about no effect; nearly all actives have a fitted effect of over 55% in size
HCV inh: inhibitors of hepatitis C virus infection. Huh7.5.1 HCVcc-Cre infection, luciferase reporter, 44 h. 340,000 compounds, 3.4% hits. Potency, µM (titrated, usually from 41.8 µM), for inactives: top-dose activity change, negative = inhibition, hits mostly inhibitors; active = well fitted inhibition curve with a large enough effect; inconclusive = small, poorly fitted or top-dose-only effect, or another doubt; inactive = no such curve, though single readings can be large or run the other way; also: potency is read from the fitted curve at half-maximal effect; % is scaled to controls: 0 for no effect and ±100 for the full control effect
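Luciferase read-out (15 sec integration) after a 15 min room-temperature substrate step quantifies HCVcc-Cre infection. Cells, 1,000 per well, had compound added 4 h post-plating, then virus at ~0.5 moi, and were cultured 44 h.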
FMDV inh: antivirals against foot and mouth disease virus; FMDV antiviral cell-based qHTS; Potency, µM (titrated, usually from 57.9 µM), inactives show at the top dose activity change, negative = inhibition, hits mostly inhibitors; 410,000 compounds, 1.2% hits; calls by dose curve; tested in HEK293T cells; also: read-out not given here; potency is read from the fitted curve at half-maximal effect; % is scaled to controls: 0 for no effect and ±100 for the full control effect; nearly all actives have a fitted effect of over 45% in size
Marburg entry inh: blocks Marburg virus binding to or entry into cells | 300,000 compounds, 1.8% hits | Marburg virus pseudotyped entry inhibition, cell reporter | Potency, µM (titrated, usually from 37.8 µM), inactives show at the top dose activity change, negative = inhibition, most hits filed as inhibitors; calls by dose curve; tested in HEK293 cells; also: potency is read from the fitted curve at half-maximal effect; % is scaled to controls: 0 for no effect and ±100 for the full control effect
Active calls of the source: *; ? = inconclusive; / = no result given; + = active, no number; [ ] = another dose, or the depositor's remark. A selection: hits, their analogues and other compounds. The true share with any hit is near 8%.

SMILES	LASV entry inh	HCMV antiviral	SARS PLP yeast	HCV inh	FMDV inh	Marburg entry inh
Cc1cc(N2CCN(C)CC2)nc2ccc(NC(=S)NCCN3CCc4ccccc4C3)cc12	/	?	1%	11µM*	-22%	0%
COc1cc2c(cc1NC(=O)COc1cc(C)ccc1C)oc1ccccc12	-8%[46.1 µM]	-5	/	/	-26%	/
CCOC(=O)c1c(NC(=O)C[n+]2ccc(Cc3ccccc3)cc2)sc(C)c1C	-21%[46.1 µM]	-38	0%	1.3µM*	-27%	?
CC(=NNC(=O)c1ccncc1)c1ccc(O)cc1O	?	-37	/	11µM*	10%	?
CN1CCCC(CNC(=O)c2cnn(-c3ncc4c(n3)-c3ccccc3CC4)c2C2CC2)C1 (stereo not drawn)	/	/	/	/	-10%	/
CO[C@H]1C[C@H](O[C@@H]2/C(C)=C/C[C@@H]3C[C@@H](C[C@]4(CC[C@H](C)[C@@H](C5CCCCC5)O4)O3)OC(=O)[C@@H]3C=C(C)/C(=N/O)[C@H]4OC/C(=C\C=C\[C@@H]2C)[C@]43O)O[C@@H](C)[C@@H]1O	/	/	/	/	-3%	/
COc1cc(NS(=O)(=O)c2ccc(N/C=C(\C#N)c3nc4cc(Cl)ccc4o3)cc2)nc(OC)n1	?	-86*	-5%	-11%	?	?
COc1cccc(/C=N/Nc2ncnc3c2ncn3Cc2ccccc2)c1O	7.3µM*	-98*	?	?	-21%	?
Cc1ccc(C2c3[nH]c4ccccc4c3CCN2C(=O)c2ccccc2Br)cc1 (stereo not drawn)	?	-78*	/	/	-17%	/
O=C(C1CCCN(S(=O)(=O)Cc2ccccc2)C1)N1CCC(Cc2ccccc2)CC1 (stereo not drawn)	-17%	-5	-14%	?	40µM*	-28%
CC(=O)NCC(=O)NCC1Cc2cc(C)cc(-c3ccccn3)c2O1 (stereo not drawn)	/	/	/	/	-5%	/
Cc1ccccc1-n1c(SCC(=O)Nc2ccccc2)nc2nc3c(cc2c1=O)CCCC3	-13%	-80*	9%	?	-18%	?
Cc1cc(C)c2c(-n3cccc3)c(C(=O)NCCCN3CCCCC3C)sc2n1 (stereo not drawn)	0%[46.1 µM]	49	/	/	-11%	0%[46.1 µM]
Cc1ccc(N2C(=O)CCSC23C(=O)N(Cc2ccc(F)cc2)c2ccccc23)cc1 (stereo not drawn)	-15%[46.1 µM]	0	/	/	?	/
CCOC(=O)C(O)(c1ccc(N(CC)C(=O)OC)cc1)C(F)(F)F (stereo not drawn)	?	15	0%	-9%	-4%	-8%
Oc1ccc(N=Nc2n[nH]c(-c3ccc(Br)cc3)n2)cc1	?	-88*	7%	12%	18%	?
Cc1cc(C(C)(C)C)ccc1OCCN1CCCC1	-3%	10	-5%	-4%	-3%	?
CCCN(c1ccccc1CC)S(=O)(=O)c1ccc2c(c1)CC(C)N2C(=O)C1CC1 (stereo not drawn)	?	-93*	/	/	?	/
CCC(=O)Nc1ccc(C2C(=O)c3ccccc3C2=O)cc1	?	147	1%	2.8µM*	20µM*	10µM*
COc1ccccc1NC(=O)COc1ccc(/C=N/NC(=O)CSCc2ccc(Cl)cc2)cc1	5%	-18	1%	?	18µM*	?
CC(C)(C)n1nc2c(c1NC(=O)c1cc([N+](=O)[O-])ccc1Cl)CS(=O)(=O)C2	/	+	-2%	1%	?	/
Oc1cccc(-c2nc3c4c(ncn3n2)-c2ccccc2CC42CCCC2)c1	-17%[14.3 µM]	-93*	-40%	/	?	23µM*
CC(NC(=O)CN(c1cccc(C(F)(F)F)c1)S(=O)(=O)c1ccc(Cl)c([N+](=O)[O-])c1)c1ccccc1 (stereo not drawn)	?	46	-11%	?	?	?
COc1ccc(-c2nc3scc(CCNS(=O)(=O)c4ccc(Oc5ccccc5)cc4)n3n2)cc1OC	?	-72*	/	/	11%	/
CCNc1ccc(C(=O)N/N=C/c2c(C)nn(-c3ccccc3)c2N2CCCC2)cc1[N+](=O)[O-]	1%	71	3%	?	?	9%
SMILES	LASV entry inh	HCMV antiviral	SARS PLP yeast	HCV inh	FMDV inh	Marburg entry inh
COc1ccc2c(C(=O)c3ccc(C)cc3)n(CCCC(N)=O)[n+]([O-])c2c1	/	7	1%	6%	18%	/
COc1ccc(CNCCC(c2ccc(OC)cc2)c2ccccc2OC)cc1 (stereo not drawn)	-15%[46.1 µM]	?	-2%	?	-6%	?
CCN1CCCC1CNC(=O)c1cnn(-c2ncc(C)c(-c3ccc(F)cc3)n2)c1C(C)C (stereo not drawn)	/	/	/	/	-7%	/
CCCSc1ncc(Cl)c(C(=O)N2CCN(c3cccc(Cl)c3)CC2)n1	-11%[46.1 µM]	80	/	/	?	?
O=C(Cn1nc(C(F)(F)F)cc1C1CC1)NCc1ccccc1F	6%	-69*	1%	-14%	-15%	-18%
COc1ccc(-c2ccc3c(c2)COCC(=O)N3CCN2CCOCC2)cc1	/	-16	/	/	/	/
O=C(CSc1nc2c([nH]c3ccccc32)c(=O)n1-c1ccccc1)N1CCCc2ccccc21	0%[46.1 µM]	31	/	/	1%	/
COC(=O)c1ccc(CN2C(=O)[C@@]3(CC(C)=CC[C@@H](COc4ccccc4)O3)c3c(Br)cccc32)cc1	7%[14.3 µM]	/	/	/	/	-28%[14.2 µM]
CC1=CC(C)(C)Nc2ccc(OC(=O)C(C)N3C(=O)c4ccccc4C3=O)cc21 (stereo not drawn)	?	-74*	-8%	?	28µM*	?
Cc1ccc(-c2cc(C(F)F)n3ncc(C(=O)Nc4c(C)nn(Cc5ccccc5Cl)c4C)c3n2)cc1	2%	-95*	1%	?	?	-6%
COc1ccc(-n2c(-c3ccc(C)cc3)cc3c2CC(C)(C)CC3=O)c(OC)c1	?	?	/	/	-11%	?
Cc1ccccc1C(=O)c1c[nH]c(C(=O)N2CCN(c3ccccc3F)CC2)c1	?	-38	-2%	?	?	?
COc1cc(OC)cc(C(=O)/C=C2\Sc3ccccc3N2C)c1	15%[46.1 µM]	-40	-1%	6%	18%	2%[46.1 µM]
CN(C)S(=O)(=O)N1CCN(CC(O)COc2ccc3cc(Br)ccc3c2)CC1 (stereo not drawn)	0%	-13	-6%	32µM*	-29%	?
CS(=O)(=O)c1nc(S(=O)(=O)c2ccc(Cl)cc2)c(N2CCN(CCO)CC2)s1	/	-63*	?	-2%	-9%	/
CCC(=O)Oc1ccc(NC(=O)CSCc2ccccc2)cc1	/	-73*	0%	-1%	63%	/
COc1ccccc1N1CCN(CCCCN2C(=O)c3ccccc3C2=O)CC1	?	-102*	/	?	-15%	?
CCOC(=O)c1c(-c2ccccc2)csc1NC(=S)N(CC)CC	-8%	-11	6%	?	?	?
CCc1ccc(CNC(=O)C2CCCN(c3nnc(C)c4c(C)n(-c5ccc(OC)cc5)nc34)C2)cc1 (stereo not drawn)	?	-30	/	/	-6%	/
COc1cc([N+](=O)[O-])ccc1NC(=O)Nc1cnccn1	/	-61*	?	?	8%	/
